Assay results published in PubChem BioAssay (Tox21).
Results filed as inconclusive are left out. Entries that show only a call come without a potency. Active and inactive are the calls of the source. The call rests on the fitted dose curve; in most records, active means well fitted cell-killing curve with a large enough effect in the repeat runs; inconclusive means weak or mixed curves, or effect the other way; inactive means flat fitted curve, though single readings scatter.

Assay: qHTS assay to identify small molecule antagonists of the constitutive androstane receptor (CAR) signaling pathway - cell viability counter screen (AID 1224837); further: nearly all actives have a fitted effect of over 45% in size
Conditions: HepG2-CYP2B6-hCAR viability, CellTiter-Fluor, 23 h, co-treated with 50 nM CITCO; series mostly up to 92.4 µM
Source text: National Center for Advancing Translational Sciences [NCATS]
NIH Chemical Genomics Center [NCGC]
U.S. Environmental Protection Agency [EPA]
National Institutes of Environmental Health Sciences [NIEHS]
National Toxicology Program [NTP]
U.S. Food and Drug Administration [FDA]
The constitutive androstane receptor (CAR) is a nuclear receptor which regulates multiple drug metabolizing enzymes (DMEs) and transporters. Activating CAR will generally increase the transcription and subsequent translation of CYP2B6 and CYP3A4. These two DMEs represent about 50% of the drug metabolizing potential in the body. When CAR is deactivated, the metabolizing potential in the body will decrease, subsequently increasing the toxicity in the body or lowering the therapeutic potential of a pro-drug. Recently, there have also been studies performed indicating CARs role in energy metabolism and cancer therapy. Therefore, inhibiting CARs activity could have a potential effect on diabetes and cancer. Identifying environmental toxins and compounds which modulate CAR, through the use of the Tox21 10K compound collection, will be an important step in determining the toxicity and potential therapeutic effects these factors will have on the human body. To differentiate true CAR antagonists from cytotoxic substances, the assay is multiplexed with a cell viability assay.
Tox21 Assay Protocol Summary:
A double-stable (hCAR and CYP2B6-2.2kb) transfected cell line, derived from human hepatoma (HepG2) cells, was utilized for the duration of the quantitative high-throughput screens. The HepG2-CYP2B6-hCAR cells were dispensed at 2500 cells/4 uL/well in 1536-well white solid bottom plates using a Multidrop Combi. After the assay plates were incubated at 37 C/5% CO2 for 4 hrs, 23 nL of compounds at 15 concentrations (from 5-48 columns) or positive control (from 1 to 4 columns) were transferred to the assay plates using a Pintool station. One uL of CITCO (final concentration = 50 nM) was added, using a Flying Reagent Dispenser, inside each well. After a 23 hr incubation period at 37 C/5% CO2, 1 uL of CellTiter-Fluor reagent was added into each well of the assay plates using a Flying Reagent Dispenser. The fluorescence intensity in the plates was then measured using a ViewLux plate reader.
Potency means the concentration at half of the fitted maximal effect.

Row | Structure (SMILES) | Potency
1 | NC(=O)N1c2ccccc2C=Cc2ccccc21 | inactive
2 | COC(=O)C1CCC(C(=O)OC)CC1 (stereo not given) | inactive
3 | CCCCOCCOCCOC(C)=O | inactive
4 | Cc1cccc(Nc2cc(Cl)nc(SCC(=O)O)n2)c1C | inactive
5 | O=C(OCc1ccccc1)c1ccccc1 | inactive
6 | O=C(O)Cc1cccc2ccccc12 | inactive
7 | NC(N)=NC(N)=NCCc1ccccc1 | inactive
8 | CC(=O)c1ccc(S(=O)(=O)NC(=O)NC2CCCCC2)cc1 | inactive
9 | CCCCNC(=O)NS(=O)(=O)c1ccc(N)cc1 | inactive
10 | CN(C)Cc1cc(CN(C)C)c(O)c(CN(C)C)c1 | inactive
11 | CC(=O)/C=C/C1=C(C)CCCC1(C)C | inactive
12 | CCCCCCCC(=O)OCC(O)CO (stereo not given) | inactive
13 | CO[C@H]1C=CO[C@@]2(C)Oc3c(C)c(O)c4c(O)c(c(/C=N/N5CCN(C)CC5)c(O)c4c3C2=O)NC(=O)/C(C)=C\C=C[C@H](C)[C@H](O)[C@@H](C)[C@@H](O)[C@@H](C)[C@H](OC(C)=O)[C@@H]1C | 30.8 µM (active)
14 | COc1ccc(O)cc1 | inactive
15 | CCc1cc(C(N)=S)ccn1 | inactive
16 | Nc1cccc(N)c1 | inactive
17 | N[C@@H](Cc1c[nH]c2ccc(O)cc12)C(=O)O | inactive
18 | CC(C)(C)CC(C)(C)c1ccc(O)c(-n2nc3ccccc3n2)c1 | inactive
19 | C#C[C@]1(O)CC[C@H]2[C@@H]3CCc4cc(O)ccc4[C@H]3CC[C@@]21C | inactive
20 | COc1cc(C=O)ccc1O | inactive

Row | Structure (SMILES) | Potency
21 | CN(C)C=O | inactive
22 | COC1=CC(=O)C[C@@H](C)[C@]12Oc1c(Cl)c(OC)cc(OC)c1C2=O | inactive
23 | CCCCOC(=O)CCCCCCCCC(=O)OCCCC | inactive
24 | N[C@@H](Cc1c[nH]c2ccccc12)C(=O)O | inactive
25 | Cc1c(N(C)CS(=O)(=O)O)c(=O)n(-c2ccccc2)n1C | inactive
26 | O=C1OC(c2ccc(O)cc2)(c2ccc(O)cc2)c2ccccc21 | inactive
27 | C=CCOC(=O)CC(C)C | inactive
28 | O=C(O)CN(CC(=O)O)CC(=O)O | inactive
29 | CCCCCCCCCCCCCCCCCC(=O)OCC(O)CO (stereo not given) | inactive
30 | CN/C(=C\[N+](=O)[O-])NCCSCc1ccc(CN(C)C)o1 | inactive
31 | NC(=O)NO | inactive
32 | CC(C)CC(C)CC(O)CC(C)C (stereo not given) | inactive
33 | COC(=O)c1ccc(C=O)cc1 | inactive
34 | COCC(C)N (stereo not given) | inactive
35 | Cc1c(N(C)C)c(=O)n(-c2ccccc2)n1C | inactive
36 | OCCCc1ccccc1 | inactive
37 | CC1=C(/C=C/C(C)=C/C=C/C(C)=C/C(=O)O)C(C)(C)CCC1 | inactive
38 | O=C1CCCCCN1 | inactive
39 | Cc1ccc(O)c(-n2nc3ccccc3n2)c1 | inactive
40 | NC(=O)OCC(COC(N)=O)c1ccccc1 | inactive
